Inhibition (reported as % activation of signal) data for 30 compounds are collected here from PubChem BioAssay AID588458 (Sanford-Burnham Center for Chemical Genomics, 2011).

Values joined by “and” are separate entries in the source; they are usually repeats but may differ in a detail not shown here. Equal values may be shown once. In all, about 360,000 compounds went through this assay and about 3,000 (0.83%) were called active. The entries come from a sample that favours actives as a whole. Unmarked numbers belong to inactive results. Cut-off read from the data, not from the text of the source: active = inhibition above about 50%; inactive = the rest.

The test deals with DNA (cytosine-5)-methyltransferase 1 (Homo sapiens) (UniProt P26358). Description: inhibition of DNA methyltransferase DNMT1 – biochemical, molecular beacon, fluorescence, HinP1I cleavage, uHTS, primary screen (AID 588458). The note with it: at 10 µM, active compounds read high.
DNA (cytosine-5)-methyltransferase 1 (Homo sapiens), sequence (P26358 504-1616 limits assumed): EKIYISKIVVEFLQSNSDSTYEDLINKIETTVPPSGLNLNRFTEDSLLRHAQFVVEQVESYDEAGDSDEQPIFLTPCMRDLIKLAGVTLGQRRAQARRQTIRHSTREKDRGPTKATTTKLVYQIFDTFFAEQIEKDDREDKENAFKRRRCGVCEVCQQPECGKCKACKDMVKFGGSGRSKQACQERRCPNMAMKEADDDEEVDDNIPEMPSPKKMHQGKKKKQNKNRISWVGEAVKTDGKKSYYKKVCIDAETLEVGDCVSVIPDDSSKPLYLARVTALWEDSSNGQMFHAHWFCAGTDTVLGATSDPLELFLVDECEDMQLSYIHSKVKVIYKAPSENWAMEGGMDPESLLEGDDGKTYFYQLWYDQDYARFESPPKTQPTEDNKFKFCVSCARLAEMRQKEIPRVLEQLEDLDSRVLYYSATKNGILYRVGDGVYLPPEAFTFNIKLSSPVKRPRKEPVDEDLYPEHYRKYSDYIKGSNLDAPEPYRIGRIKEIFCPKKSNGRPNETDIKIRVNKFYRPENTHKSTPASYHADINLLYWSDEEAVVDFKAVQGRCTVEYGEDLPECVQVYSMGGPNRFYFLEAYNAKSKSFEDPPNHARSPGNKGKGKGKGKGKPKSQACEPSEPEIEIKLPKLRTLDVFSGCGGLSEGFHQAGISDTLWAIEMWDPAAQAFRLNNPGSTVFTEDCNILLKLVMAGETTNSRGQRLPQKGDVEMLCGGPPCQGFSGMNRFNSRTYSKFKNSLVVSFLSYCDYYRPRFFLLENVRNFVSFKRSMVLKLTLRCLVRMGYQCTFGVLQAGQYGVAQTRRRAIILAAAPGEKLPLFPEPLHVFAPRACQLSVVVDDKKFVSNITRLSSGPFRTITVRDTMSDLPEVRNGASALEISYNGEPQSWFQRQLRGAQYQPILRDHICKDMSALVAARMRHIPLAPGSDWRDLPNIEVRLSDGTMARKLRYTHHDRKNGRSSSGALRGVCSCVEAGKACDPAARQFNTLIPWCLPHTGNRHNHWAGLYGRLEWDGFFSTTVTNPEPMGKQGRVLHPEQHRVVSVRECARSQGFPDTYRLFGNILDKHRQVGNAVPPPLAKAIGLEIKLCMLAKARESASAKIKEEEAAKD
Turning to `COC(=O)C1=C(c2ccc(OCc3ccccc3)cc2)C[C@@H]2CC[C@H]1N2C(=O)NCc1ccc(Cl)cc1`, the inhibition (reported as % activation of signal) is -11.6%.
`CC(C)n1c(=O)c(C=Nc2ccc(Br)cc2)c(O)n(Cc2ccco2)c1=O`: the inhibition (reported as % activation of signal) was 3.48%.
To `Cc1ccc(-c2nc3ccccc3c(=O)n2-c2ccc(Br)cn2)cc1` belongs -0.14%.
The figure for `O=C1C2(Cl)C3(Cl)C4(Cl)C(Cl)(Cl)C5(Cl)C3(Cl)C1(Cl)C5(Cl)C24Cl` (stereo not given) is -6.15%.
As to `Cc1ccnc(-n2c(C)cc(/C=C3\C(=O)NC(=S)N(C)C3=O)c2C)c1`, the inhibition (reported as % activation of signal) is 5.36%.
The figure for `CCN1CCN(C(=O)Cc2coc3cc(C)cc(C)c23)CC1` is 2.55%; for `Oc1ccc2c3c1OC1[C@H](O)CC[C@@]4(O)[C@@H](C2)N(CC2CC2)CC[C@]314` (stereo not given in full) it is 3.17% and 0.16%.
On to `Cc1cc(C=C2C(=O)NC(=O)NC2=O)c(C)n1-c1ccncc1`, for which the inhibition (reported as % activation of signal) is 5.18%.
To `Fc1ccc(C2N3CCCN23)cc1` (stereo not given) belongs 0.57%; to `COC(=O)C1=C(c2c(C)noc2C)C[C@@H]2CC[C@H]1N2C(=O)NCc1ccc2c(c1)OCO2`, 2.7%; to `COC(=O)C(O)(c1ccc(NC(=O)c2ccco2)c(OC)c1)C(F)(F)F` (stereo not given), 2.7%.
To `CC(=NC1CCN(Cc2ccccc2)CC1)c1c(O)n(C)c(=O)n(C)c1=O` belongs 2.93%.
As for `O=C1NC(=O)N(Cc2ccco2)C(=O)/C1=C\c1ccc(-c2ccc(F)cc2)o1`, the inhibition (reported as % activation of signal) was 79.9% (active).
The figure for `COc1ccc(NC(=O)N2Cc3ccccc3-n3nncc3C2)cc1` is 7.01%; for `Cc1cc(/C=C2/C(=O)NC(=O)N(Cc3ccco3)C2=O)c(C)n1-c1ccc(C(=O)O)cc1` it is 51.8% (active); for `O=C1NC(=O)N(Cc2ccco2)C(=O)/C1=C\c1cccn1CCOc1ccccc1` it is 52.4% (active).
To `CC1=C(C(=O)Nc2ccccc2)S(=O)(=O)CCO1` belongs 2.83%.
As for `Cc1c(C(=O)O)cccc1-n1c(C)cc(/C=C2\C(=O)NC(=O)N(c3ccc4c(c3)OCO4)C2=O)c1C`, the inhibition (reported as % activation of signal) was 86.2% (active).
To `COc1cc(C(=O)N2Cc3ccc(Br)cc3-n3nncc3C2)cc(OC)c1OC` belongs 3.06%.
In the case of `Cc1cc(C)cc(NC(=S)NC2CC3CCCC(C2)N3Cc2cccs2)c1` (stereo not given), the inhibition (reported as % activation of signal) is -3.24%.
To `COc1ccc(N2C(=O)/C(=C/c3ccco3)C(=O)NC2=S)cc1` belongs 97.9% (active); to `O=P(OC1=CCCCC1)(c1ccccc1)c1ccccc1`, -0.46%; to `CCOC(=O)c1c(-c2ccccc2)oc2ccc(OC(=O)N(C)C)cc12`, -3%.
`Cc1ccc(-n2c(C)cc(/C=C3\C(=O)NC(=O)N(C)C3=O)c2C)cc1C`: the inhibition (reported as % activation of signal) is 29.9%.
The figure for `CC1CNCCN1c1ccc(Cl)cc1` (stereo not given) is -33.5%; for `CC12CCC3C(CCC4CC(=O)CCC43C)C1CC(=NO)C2=O` (stereo not given) it is 0.34%; for `CC1=C(C(=O)Nc2ccccc2)SCCO1` it is 87.4% (active).
The figure for `CCOC(=O)C(O)(c1ccc(N=Cc2ccccc2O)c(C)c1)C(F)(F)F` (stereo not given) is 0.86%.
Turning to `N#CC1=C(N)Oc2c(c(=O)oc3ccccc23)C1c1ccccc1OC(=O)c1cccs1` (stereo not given), the inhibition (reported as % activation of signal) is 0.68%.
As for `Cc1cc(-c2ccc(N)c(C)c2)ccc1N`, the inhibition (reported as % activation of signal) is -7.86%.
